Source: the supplement of paper PMC6555819

Experiments:
Assay in all cases: PBM binding z-score (relative to random genomic background probes); higher = stronger binding; sequences stand for … in GC…GCGATTGACAGCGTAGAATGAAGG
[1] = system: FXR:RXRa (NR concentration 270 nM, RXRa partner concentration 90 nM)
In short: (§1)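 Probes were double-stranded and carried 34-nt variable regions with direct-repeat seeds, single-nucleotide variants, half-site ablations and random human genomic background sequences, printed on custom Agilent 4×180K protein-binding microarrays. Arrays were incubated 1 h with ligand-free nuclear receptor dimers in PBS pH 7.4, 2% milk, 0.02% Triton X-100, 1 mM DTT, 0.2 mg/mL BSA and 0.4 mg/ml salmon testes DNA. Antibodies against each partner (one per run) detected binding, and scanned fluorescence was regression-normalized. Binding z-scores use the random background probes as reference.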

[2] = system: LXRa:RXRa (NR concentration 270 nM, RXRa partner concentration 90 nM)
In short: as §1

[3] = system: LXRa homodimer (NR concentration 270 nM)
In short: as §1

[4] = system: LXRb:RXRa (NR concentration 270 nM, RXRa partner concentration 90 nM)
In short: as §1

[5] = system: LXRb homodimer (NR concentration 270 nM)
In short: as §1

[6] = system: PPARa:RXRa (NR concentration 270 nM, RXRa partner concentration 90 nM)
In short: as §1

[7] = system: PPARg:RXRa (NR concentration 180 nM, RXRa partner concentration 90 nM)
In short: as §1

[8] = system: PPARg:RXRa 270nM:90nM, anti-RXR (NR concentration 270 nM, RXRa partner concentration 90 nM)
In short: as §1

[9] = system: PPARg:RXRa 30nM:10nM, anti-RXR (NR concentration 30 nM, RXRa partner concentration 10 nM)
In short: as §1

[10] = system: PPARg:RXRa 90nM:30nM, anti-RXR (NR concentration 90 nM, RXRa partner concentration 30 nM)
In short: as §1

[11] = system: PPARg:RXRa DBDmut IVT, anti-RXR (DBD mutation: RXRa K156A/R161A, NR concentration 270 nM, RXRa partner concentration 90 nM)
In short: as §1

[12] = system: PPARg:RXRa IVT, anti-PPARg (NR concentration 270 nM, RXRa partner concentration 90 nM)
In short: as §1

[13] = system: PPARg DBDmut:RXRa IVT, anti-PPARg (DBD mutation: PPARg1 K132A/R137A, NR concentration 270 nM, RXRa partner concentration 90 nM)
In short: as §1

[14] = system: PPARg DBDmut IVT, anti-PPARg (DBD mutation: PPARg1 K132A/R137A, NR concentration 270 nM)
In short: as §1

[15] = system: PPARg homodimer (NR concentration 180 nM)
In short: as §1

[16] = system: PXR:RXRa (NR concentration 270 nM, RXRa partner concentration 90 nM)
In short: as §1

[17] = system: PXR homodimer (NR concentration 270 nM)
In short: as §1

[18] = system: RARa:RXR (NR concentration 270 nM, RXRa partner concentration 90 nM)
In short: as §1

[19] = system: RARa homodimer (NR concentration 270 nM)
In short: as §1

[20] = system: RARb:RXRa (NR concentration 270 nM, RXRa partner concentration 90 nM)
In short: as §1

Sequence | PBM binding z-score [1] | PBM binding z-score [2] | PBM binding z-score [3] | PBM binding z-score [4] | PBM binding z-score [5] | PBM binding z-score [6] | PBM binding z-score [7] | PBM binding z-score [8] | PBM binding z-score [9] | PBM binding z-score [10] | PBM binding z-score [11] | PBM binding z-score [12] | PBM binding z-score [13] | PBM binding z-score [14] | PBM binding z-score [15] | PBM binding z-score [16] | PBM binding z-score [17] | PBM binding z-score [18] | PBM binding z-score [19] | PBM binding z-score [20]
GATACAGGGTCAAGGCCAGAGTTCGCGTATTGAT | 6.64 | 4.34 | 0.289 | 3.72 | -0.198 | 5.66 | 5.99 | 5.93 | 2.4 | 4.93 | 2.6 | 3.98 | 0.606 | -0.0978 | 2.3 | 5.07 | 1.99 | 5.07 | 1.32 | 4.49
GCTAGCTGGCCATTTGGGTCACTCAATGACGGGC | -0.265 | -0.387 | -0.995 | -0.164 | -1.15 | 0.689 | 0.205 | -0.0931 | -1 | -0.612 | 0.293 | 1.17 | -0.756 | -0.983 | -0.342 | -0.0667 | -0.751 | 0.365 | -1.31 | 0.859
TCTTGTAGATCAAGCAGGTGAAGAAAGCCTGAGT | 0.239 | 0.182 | -0.332 | -0.145 | -0.467 | 0.527 | -0.404 | 1.19 | 2.61 | 2.07 | 1.7 | 0.945 | 0.265 | -0.33 | -0.0595 | 0.043 | -0.139 | 0.061 | -0.384 | -0.159
ATCTCTAGGTAAAGACAGTTCAGTGAATGCAAAT | 0.377 | 2.43 | 0.934 | 0.745 | 0.542 | 0.628 | 0.336 | 0.491 | 0.147 | 0.518 | 2.12 | 1.73 | 0.488 | 0.666 | 0.86 | 1.61 | 1 | 0.704 | 1.05 | 0.625
AGTCAAAGTTCAGGTCGAGGTAACGTAAAGCACG | 4.82 | 4.08 | 1.87 | 2.47 | 0.819 | 3.6 | 4.74 | 4.74 | 2.07 | 3.97 | -0.195 | 2.16 | 0.434 | 0.251 | 2.76 | 3.53 | 2.14 | 3.43 | 1.49 | 4.47
CCTACTGGGCCATCAGGTCATTGATATCAACGTT | 1.4 | 1.19 | 1.28 | 1.56 | -0.271 | 2.79 | 2.68 | 3.7 | 1.46 | 3.18 | 4.98 | 4.72 | 0.527 | -0.213 | 1.26 | 1.56 | 0.961 | 1.65 | 0.0562 | 2.1
GCGACCGGGGCAAAGCAGGTTACCATAAGGTTGG | 0.264 | 0.812 | -0.366 | 0.0322 | -1.28 | 1.42 | 0.709 | 0.611 | -0.666 | -0.143 | 1.27 | 1.24 | -1.18 | -1.17 | 0.243 | 0.857 | -0.433 | 1.31 | -0.661 | 1.65
TCGACTAGGTTAGGGGCATTCAGAATGGCGTCGA | 0.141 | 0.372 | -0.304 | 0.803 | -0.322 | 1.38 | 1.35 | 2.49 | 1.74 | 2.17 | 2.47 | 1.86 | 0.0313 | -0.271 | 0.688 | 0.539 | -0.0457 | 0.602 | -0.239 | 1.26
CCTTACGGGTCACTGACAGGTTATAGCCTTTGGA | 5.57 | 4.01 | 0.368 | 3.43 | -0.148 | 4.99 | 4.28 | 4.31 | 1.31 | 2.99 | 2.98 | 3.74 | 0.266 | 0.106 | 3.2 | 3.83 | -0.0377 | 4.93 | 0.735 | 3.95
TCTGCTAGGTCAACGGTGGTCAGCTAATCTGCTA | 3.59 | 2.75 | -0.0402 | 1.6 | -0.0139 | 3.54 | 3.35 | 3.81 | 2.45 | 3.42 | 4.54 | 4.36 | -0.104 | -0.365 | 1.38 | 1.99 | -0.742 | 2.38 | -0.57 | 4.05
AGAATGAGGTTATACGGAGATCAGGGAAGAAAGT | 2.36 | 1.94 | 0.0841 | 1.7 | 0.0612 | 3.29 | 1.7 | 2.04 | 0.685 | 1.45 | 2.35 | 2.05 | 1.14 | 0.774 | 0.836 | 1.25 | 0.96 | 1.74 | 0.352 | 1.5
ACTCGGAGGACAAAGGTCAGAGTTACGCCAGTGA | 4.06 | 4.17 | 1.93 | 3.55 | 0.422 | 5.03 | 7.06 | 6.77 | 5.57 | 7.32 | 0.7 | 3.34 | 0.234 | -0.025 | 4.3 | 4.14 | 0.365 | 5.54 | 1.61 | 4.38
AGAATGAGGTTAAAATCAGGGAAACAGAATACAT | 2.65 | 2.59 | 0.234 | 2.08 | 0.345 | 3.69 | 2.3 | 2.46 | 0.879 | 1.7 | 2.34 | 2.5 | 0.82 | 1.18 | 0.858 | 1.17 | 0.655 | 1.9 | 0.961 | 1.59
TAGCCTAGGCCATTGGGCCAGTATAGTACGCATC | -0.681 | -0.881 | -0.612 | -0.883 | -1.27 | -1.09 | 0.237 | -0.512 | -0.597 | -0.438 | -0.378 | 0.553 | -1.56 | -0.875 | -1.33 | -0.947 | -0.712 | -0.936 | -0.489 | 0.356
CCTGCTAGGTCAATGGTCAGCTACAGCAGCTCGC | 3.03 | 2.08 | -0.0038 | 1.55 | -0.217 | 2.98 | 4.03 | 5.1 | 2.52 | 4.92 | 4.55 | 3.95 | -0.354 | -0.419 | 1.53 | 1.04 | -0.299 | 1.64 | -0.404 | 3.58
CTACCAAGCTGAACAAGGTCGTTGATTACTATTC | 0.51 | 0.731 | 0.686 | 1.31 | -0.0286 | 0.706 | -0.00663 | 0.00986 | -0.206 | -0.336 | 0.107 | -0.452 | 0.163 | 0.158 | 0.308 | 1.39 | 1.02 | 1.31 | 0.561 | 0.523
GTACCCAGGTGAATAGGTCGTTGATGAGTAGGCG | 0.381 | 0.343 | -0.131 | 0.285 | -0.0749 | 1.59 | 1.34 | 1.25 | 0.309 | 0.972 | 1.26 | 2.42 | -0.166 | -0.407 | 0.786 | 0.279 | 0.138 | 1.08 | 0.238 | 0.908
CCAAACAGGTGAAAGGTAACTCAGTCTGGTACGC | 0.642 | 0.809 | -0.217 | 1.09 | -0.282 | 3.85 | 7.47 | 7.29 | 7.5 | 8.18 | 3.27 | 4.15 | 0.615 | 0.037 | 1.17 | 1.01 | 0.17 | 2.3 | 1.21 | 1.21
ATCTCTAGGTAACCAAGTTCCGTGAATGCCGAAC | -0.0612 | 0.165 | 0.165 | 0.157 | 0.617 | 0.45 | 0.308 | 0.331 | -0.073 | 0.181 | 3.6 | 2.9 | 0.664 | 0.557 | 0.453 | 0.03 | 0.0548 | 0.264 | 0.19 | 0.435
